From ChEMBL document CHEMBL4513216, “Probing the Open Global Health Chemical Diversity Library for Multistage-Active Starting Points for Next-Generation Antimalarials” (ACS Infect Dis, 2020) come the findings set out here.

Out of some 69,000 compounds screened, about 8,600 (12%) showed an effect of 50% or more. Many of the other results were omitted from the sample, so strong results are more common in it than they were.

In this test the test system is Plasmodium berghei. The experiment in a line: Screen against P. berghei liver stage (PbLuc), transformed with Luciferase, at 10uM. Format: functional, HepG2. Particulars: tested at 10 uM.
For the molecule `Cn1cc(C[C@H]2[C@H](N3CCOCC3)CCN2C(=O)c2ccco2)cn1`, the INHIBITION came to 17.1%.

Regarding `CN(C)C(=O)N1CCc2onc(C(=O)Nc3cccnc3)c2C1`, the INHIBITION is -40.5%.

Take `Cc1cccc(N(CC(=O)c2ccccc2)C2=NCCCCC2)c1`: the INHIBITION turned out to be 51.6%.

In the case of `CC(C)OC[C@H]1CCC[C@]12CN(C(=O)C1CCOCC1)CCO2`, the INHIBITION turned out to be 27.6%.

Consider `CCc1ccccc1OC1CN(C(=O)CN(C)Cc2ccncc2)C1`, for which the INHIBITION was 58.1%.

In the case of `CC(=O)N1CC(=O)N(c2cnn(C)c2)CC12CCN(Cc1ccsc1)C2` (stereo not drawn), the INHIBITION was 23.5%.

Turning to `CN(Cc1cnn(C)c1)C(=O)c1ccc(=O)n(Cc2ccccc2)n1`, the INHIBITION is listed as 0.164%.

In the case of `CN(C)C(=O)NC1COC2(CCN(Cc3ccccc3)CC2)C1` (stereo not drawn), the INHIBITION is reported as 37.5%.

Turning to `Cc1cc(CN2CC[C@H]3[C@H]2CCN3CC(=O)N(C)C)oc1C`, the INHIBITION is on record as 38.3%.

In the case of `COCCc1ncc(CN2C[C@@H](C(=O)O)[C@H](C(C)C)C2)cn1`, the INHIBITION turned out to be 50.2%.

In the case of `O=C1CNc2ncnc(NCc3cccs3)c2N1`, the INHIBITION came out at -25.5%.

Regarding `CN1CCC(c2nccnc2Nc2cnccn2)CC1`, the INHIBITION is on record as 9.98%.

As to `c1ccc(NCc2cn3c(n2)CN(Cc2ccoc2)CC3)nc1`, the INHIBITION was determined as -13.7%.

For the molecule `Cc1nc2c(c(NC(C)C)n1)CCN(C1CCOCC1)CC2`, the INHIBITION is given as 36.4%.

As for `Fc1ccc(-c2cnc(CN3CCn4c(nnc4C4CC4)C3)o2)cc1`, the INHIBITION was found to be 21.8%.

Regarding `O=C(NCCO)Nc1ccc(Cl)cc1-n1cccc1`, the INHIBITION is given as -6.91%.

As for `C=C(C)CN1CCC(n2cc(C3CCCC3)nn2)CC1`, the INHIBITION stood at 46.4%.

For the molecule `NC(=O)C1CN(C(=O)Nc2cc(Cl)cc(Cl)c2)CCO1` (stereo not drawn), the INHIBITION came out at 88.4%.

For the molecule `Cc1cccc(-c2nc(C)nn2CC(=O)NC(C)C)c1`, the INHIBITION was determined as 22.3%.

On to `O=C1CC[C@@H]2[C@@H](CCN2C(=O)C2CCOCC2)N1CC1CC1`, for which the INHIBITION was determined as 18.5%.

For `CCOc1ncccc1NC(=O)N1CCCN(C(=O)OC)CC1`, the INHIBITION was -5.1%.

For `Cn1cccc1C(=O)N1CCC2(CC1)CC(N1CCOCC1)C2`, the INHIBITION is listed as -23.3%.

Regarding `FC(F)(F)COCCN1CCOC(Cn2cccn2)C1` (stereo not drawn), the INHIBITION turned out to be 40%.

On to `Cc1ncc(-c2ccnc(N[C@@H](C)CO)n2)c(C2CCCCC2)n1`, for which the INHIBITION was 47.1%.

Regarding `Cc1cccc(N2CCN(C(=O)CCCC(=O)N(C)C)C(C)C2)n1` (stereo not drawn), the INHIBITION was found to be 39.3%.

Regarding `CN1C(=O)CC(C(=O)O)C12CCN(Cc1ccc(Cl)cc1F)CC2` (stereo not drawn), the INHIBITION is reported as 7.84%.

For the molecule `O=C(NC1CCCCC1)C1CCCN(C(=O)Nc2ccccn2)C1` (stereo not drawn), the INHIBITION was 66.1%.

Take `COc1ccc(CN2CC[C@@H](O)[C@@H]2Cc2ccccc2)cc1`: the INHIBITION was determined as -23.7%.

Regarding `CCc1noc(CS(=O)(=O)Cc2nc(Cc3ccccc3)no2)n1`, the INHIBITION is reported as 25.5%.

For the molecule `O=C(NC1CCN(c2cccc(C(F)(F)F)n2)CC1)C1CC1`, the INHIBITION was found to be 29%.

For `CCN1C(=O)CCC12CCC(NC(=O)c1cc(C)on1)CC2` (stereo not drawn), the INHIBITION is recorded as -45.5%.

For the molecule `CC1(C(=O)N2CCOCC2)CN(C2CCCCC2)CCO1` (stereo not drawn), the INHIBITION is listed as 56.8%.

Turning to `O=C([C@@H]1CCO[C@@H]2CCN(CC3CC3)C[C@H]21)N1CCCC1`, the INHIBITION was 57.5%.

For `CCN(CC)C(=O)c1ccc(CNc2ncc(C#N)cc2Cl)cc1`, the INHIBITION is reported as -22.8%.

Take `O=C([C@H]1COC[C@H]2CN(C3CCCC3)C[C@H]21)N1CCOCC1`: the INHIBITION is listed as 74.7%.

On to `O=C(c1cc(F)ccc1F)C1CCN(C(=O)c2cnccn2)CC1`, for which the INHIBITION came out at 3.73%.

Consider `CC(C)CN1C[C@@H]2C(=O)N(C)C3(CCN(C(=O)C(C)C)CC3)[C@@H]2C1`, for which the INHIBITION is -40.5%.

`COCCN1C[C@H]2CC[C@@]3(N=C(C)N(CC4CC4)C3=O)[C@H]2C1`: the INHIBITION is given as -26.5%.

As to `CN1CCN(C(=O)[C@@H]2CN(C)C[C@]23COc2ccc(F)cc2C3=O)CC1`, the INHIBITION came to 24.2%.

On to `O=C(CCS(=O)(=O)c1ccccc1)N1CCCC(n2cccn2)C1` (stereo not drawn), for which the INHIBITION came to 34.5%.

In the case of `CCN1CCCC(CN(C)c2nccc(-c3ccc(C)nc3C)n2)C1` (stereo not drawn), the INHIBITION is 76.7%.

As to `O=C(NC1CCN(c2ccc(-c3ccccc3F)nn2)C1)C1CCC1` (stereo not drawn), the INHIBITION was 60.8%.

For `CCCN1CCC2(C1)c1ccccc1S(=O)(=O)N2C` (stereo not drawn), the INHIBITION is listed as 13.7%.

On to `COc1ccc(CN2CCOC3(CCCN(c4nnc(C)o4)C3)C2)cc1` (stereo not drawn), for which the INHIBITION is given as 31.8%.

Take `CCO[C@@H]1CCN(C(=O)N(C)C)[C@@H]1Cc1cnn(C)c1`: the INHIBITION was found to be 12.4%.

As to `OC1(Cn2ccc3ncccc32)CCN(Cc2cccnc2)CC1`, the INHIBITION was 35.2%.

As for `COc1ccc2[nH]c3c(c2c1)CN(c1cc(NCCO)nc(N)n1)CC3`, the INHIBITION turned out to be 54.8%.

Consider `CNC(=O)c1ccc(C(=O)N2CCCC2c2c(C)nn(C)c2C)cn1` (stereo not drawn), for which the INHIBITION is listed as 31.2%.

Consider `O=C(c1ccc(-n2cnnc2)cc1Cl)N1CCCC2(CCNC2)C1` (stereo not drawn), for which the INHIBITION is 35.1%.

`Cc1ccc(C(=O)N(Cc2ccc(F)cc2)C2CC2)c(=O)[nH]1`: the INHIBITION is -37.8%.

Consider `CCCn1cc(Cl)c(C(=O)N2C[C@@H](O)[C@H](Oc3ccccc3)C2)n1`, for which the INHIBITION is given as -10.55%.

For the molecule `COCC1CN(Cc2ccc(OC)cc2)Cc2nnn(CC3CC3)c21` (stereo not drawn), the INHIBITION was 18.7%.

For the molecule `CN(C)c1cccc(C2CCCN2Cc2nnnn2C2CC2)c1` (stereo not drawn), the INHIBITION is on record as 26.6%.
